# In PubChem BioAssay (Tox21):
# Records with an inconclusive call do not appear. A call without a number means that no potency is given here. Active and inactive are the calls of the source. Calls follow the shape of the full dose curve. Non-standard residues stand in square brackets, D forms with d. Residues, ends and D or L forms follow the SMILES beside them. pGlu = O=C1CC[C@@H](C(=O)O)N1
# Target: Acetylcholinesterase (Homo sapiens) (UniProt P22303)
# Assay: Acetylcholinesterase (AChE) small molecule antagonists: colormetric cell-based qHTS assay (AID 1347395); also: nearly all actives have a fitted effect of over 30% in size
# Conditions: SH-SY5Y cells AChE activity, colorimetric (Ellman); series mostly up to 115 µM
# Outline: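 Cells (SH-SY5Y, 2,000 per well) are seeded and left overnight at 37 C. Compound is added for 30 min, then DTNB and acetylthiocholine for a further 90 min at 37 C before absorbance-based thiocholine detection.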
# Sequence of Acetylcholinesterase (Homo sapiens) (P22303 whole entry, looked up): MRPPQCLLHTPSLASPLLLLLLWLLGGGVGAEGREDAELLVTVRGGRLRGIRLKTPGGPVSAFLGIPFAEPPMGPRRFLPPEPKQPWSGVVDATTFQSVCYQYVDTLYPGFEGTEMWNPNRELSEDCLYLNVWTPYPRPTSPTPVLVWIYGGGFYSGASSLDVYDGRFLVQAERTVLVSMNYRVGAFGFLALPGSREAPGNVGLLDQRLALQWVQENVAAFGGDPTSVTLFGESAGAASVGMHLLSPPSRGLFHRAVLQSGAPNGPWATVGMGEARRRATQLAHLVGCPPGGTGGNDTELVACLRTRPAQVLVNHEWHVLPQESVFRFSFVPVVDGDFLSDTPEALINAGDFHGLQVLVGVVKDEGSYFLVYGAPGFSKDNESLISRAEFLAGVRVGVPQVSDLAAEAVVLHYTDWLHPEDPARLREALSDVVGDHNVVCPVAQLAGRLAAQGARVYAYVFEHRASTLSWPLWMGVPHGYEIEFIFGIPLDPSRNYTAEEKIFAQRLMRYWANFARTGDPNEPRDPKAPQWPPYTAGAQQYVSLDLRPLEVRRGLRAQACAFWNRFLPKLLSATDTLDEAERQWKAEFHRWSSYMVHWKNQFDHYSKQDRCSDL
row,SMILES,Potency
1,Cc1cccc(C(=O)O)c1,inactive
2,Cc1ccc(C(=O)O)cc1[N+](=O)[O-],inactive
3,C#Cc1ccc(-c2ccccc2F)cc1,inactive
4,CC1=CCC(C(C)C)=CC1,inactive
5,CCN(Cc1c(F)cccc1Cl)c1c([N+](=O)[O-])cc(C(F)(F)F)cc1[N+](=O)[O-],inactive
6,Oc1ccc(OCc2ccccc2)cc1,inactive
7,CC(C)(C)NCC(O)COc1ccccc1OCC1CCCO1 (configuration not stated),inactive
8,OCC(CO)(CO)COCC(CO)(CO)CO,inactive
9,CN(CCOc1ccc(CC2SC(=O)NC2=O)cc1)c1ccccn1 (configuration not stated),inactive
10,CCCCCCCCCC(=O)OCC,inactive
11,Nc1ncnc2nc[nH]c12,inactive
12,COC(=O)c1ccc(C(=O)O)cc1,inactive
13,C=CC(=O)OCCCCCC,inactive
14,CCCCN(CCCC)CCCC,inactive
15,CCOC(=O)[C@H](CCc1ccccc1)N[C@@H](C)C(=O)N(CC(=O)O)C1Cc2ccccc2C1,inactive
16,CC(C)Cc1nccs1,inactive
17,CO[C@@H]1[C@@H](OC)[C@H](C)[C@@](O)(CC(=O)O)O[C@H]1[C@H](C)[C@H]1O[C@@]2(CC[C@@](C)([C@H]3CC[C@@](C)([C@@H]4O[C@@H]([C@H]5O[C@](C)(O)[C@H](C)C[C@@H]5C)C[C@@H]4OC4C[C@H](OC)[C@@H](OC)[C@H](C)O4)O3)O2)C[C@H](O)[C@H]1C (some centres not stated),inactive
18,CC(C)=CCl,inactive
19,CN(C)/N=N/c1nc[nH]c1C(N)=O,inactive
20,CCCCC/C=C/CC(=O)OC,inactive
21,CCN1CCc2nc(N)oc2CC1,inactive
22,CC(C)=CC1CC(C)CCO1 (configuration not stated),inactive

# Target: Acetylcholinesterase (Homo sapiens) (UniProt P22303)
# Assay: Acetylcholinesterase (AChE) small molecule antagonists: enzyme-based qHTS assay (AID 1347397); also: nearly all actives have a fitted effect of over 55% in size
# Conditions: Potency: AChE enzyme activity inhibition; outcome: AChE enzyme activity inhibition; series mostly up to 115 µM
# Outline: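 In this quantitative HTS, compounds from the Tox21 10K collection were preincubated 30 min at ambient temperature with recombinant human AChE dispensed at 50 mU/mL. Hydrolysis of acetylthiocholine was then followed for 10 min by DTNB colour development.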
row,SMILES,Potency
1,O=C1C(N(CO)C(=O)NCO)N(CO)C(=O)N1CO (configuration not stated),inactive
2,O=C1Nc2ccccc2C1(c1ccc(O)cc1)c1ccc(O)cc1,inactive
3,Nc1ncnc(Nc2ccccc2)n1,inactive
4,Cc1cc(C)c(/C=C2\C(=O)Nc3ccccc32)[nH]1,inactive
5,O=C(O)c1ccc(-n2nc(-c3ccccc3O)nc2-c2ccccc2O)cc1,inactive
6,CC1CCCC(=O)C1=O (configuration not stated),inactive
7,COc1ccccc1C=O,inactive
8,O=S(=O)(O)c1ccc(Cl)cc1,inactive
9,CC1(C)Cc2cccc(N)c2O1,inactive
10,C=C[C@@H](C)CCC=C(C)C,inactive
11,C[C@]12CC[C@@H]3c4ccc(O)cc4CC[C@H]3[C@@H]1CC[C@@H]2OC(=O)CCC1CCCC1,inactive
12,CC(C)c1ccc2c(C(C)C)cc(C(C)C)c(S(=O)(=O)O)c2c1,inactive
13,CCNC(=O)[C@@H]1CCCN1C(=O)[C@H](CCCN=C(N)N)NC(=O)[C@H](CC(C)C)NC(=O)CNC(=O)[C@H](Cc1ccc(O)cc1)NC(=O)[C@H](CO)NC(=O)[C@H](Cc1c[nH]c2ccccc12)NC(=O)[C@H](Cc1cnc[nH]1)NC(=O)[C@@H]1CCC(=O)N1 ([pGlu]HWSYGLRP-NHEt),inactive
14,O=[N+]([O-])c1cccc(Cl)c1,inactive
15,COC(=O)CCCCC(=O)O,inactive
16,CC(C)c1cc2c(cc1S(=O)(=O)O)[C@@]1(C)CCC[C@@](C)(C(=O)O)[C@@H]1CC2,inactive
17,NC(=O)c1cn(Cc2c(F)cccc2F)nn1,inactive
18,CC1=C(C(=O)OC(C)C)C(c2cccc([N+](=O)[O-])c2)C(C(=O)OC2CN(C(c3ccccc3)c3ccccc3)C2)=C(N)N1 (configuration not stated),inactive

row,SMILES,Potency
1,Cc1cccc(C(=O)O)c1,inactive
2,Cc1ccc(C(=O)O)cc1[N+](=O)[O-],inactive
3,C#Cc1ccc(-c2ccccc2F)cc1,inactive
4,CC1=CCC(C(C)C)=CC1,inactive
5,CCN(Cc1c(F)cccc1Cl)c1c([N+](=O)[O-])cc(C(F)(F)F)cc1[N+](=O)[O-],inactive
6,Oc1ccc(OCc2ccccc2)cc1,inactive
7,CC(C)(C)NCC(O)COc1ccccc1OCC1CCCO1 (configuration not stated),inactive
8,OCC(CO)(CO)COCC(CO)(CO)CO,inactive
9,CN(CCOc1ccc(CC2SC(=O)NC2=O)cc1)c1ccccn1 (configuration not stated),inactive
10,CCCCCCCCCC(=O)OCC,inactive
11,Nc1ncnc2nc[nH]c12,inactive
12,COC(=O)c1ccc(C(=O)O)cc1,inactive
13,C=CC(=O)OCCCCCC,inactive
14,CCCCN(CCCC)CCCC,inactive
15,CCOC(=O)[C@H](CCc1ccccc1)N[C@@H](C)C(=O)N(CC(=O)O)C1Cc2ccccc2C1,inactive
16,CC(C)Cc1nccs1,inactive
17,CO[C@@H]1[C@@H](OC)[C@H](C)[C@@](O)(CC(=O)O)O[C@H]1[C@H](C)[C@H]1O[C@@]2(CC[C@@](C)([C@H]3CC[C@@](C)([C@@H]4O[C@@H]([C@H]5O[C@](C)(O)[C@H](C)C[C@@H]5C)C[C@@H]4OC4C[C@H](OC)[C@@H](OC)[C@H](C)O4)O3)O2)C[C@H](O)[C@H]1C (some centres not stated),inactive
